JMJD2A Tudor = inhibitors of human JMJD2A Tudor domain; 4.4% of 390,000 active; AID 504339; AlphaScreen JMJD2A-Tudor / H3K4me3 peptide binding; Potency, µM (top dose mostly 114 µM), for inactives: top-dose activity change, negative = inhibition, most hits filed as inhibitors; O75164; also: % is scaled to controls: 0 for no effect and ±100 for the full control effect; nearly all actives have a fitted effect of over 50% in size
G9a block = blocks human histone lysine methyltransferase G9a | Potency, µM (highest dose often 102 µM), inactives show top-dose activity, negative = inhibition, usual class: inhibitors | Q96KQ7 | 8.8% of 350,000 active | AID 504332 | G9a H3K9 monomethylation, AlphaScreen, 2 h; also: % is scaled to controls: 0 for no effect and ±100 for the full control effect; nearly all actives have a fitted effect of over 75% in size
Target sequence (Q96KQ7 913-1193 limits assumed): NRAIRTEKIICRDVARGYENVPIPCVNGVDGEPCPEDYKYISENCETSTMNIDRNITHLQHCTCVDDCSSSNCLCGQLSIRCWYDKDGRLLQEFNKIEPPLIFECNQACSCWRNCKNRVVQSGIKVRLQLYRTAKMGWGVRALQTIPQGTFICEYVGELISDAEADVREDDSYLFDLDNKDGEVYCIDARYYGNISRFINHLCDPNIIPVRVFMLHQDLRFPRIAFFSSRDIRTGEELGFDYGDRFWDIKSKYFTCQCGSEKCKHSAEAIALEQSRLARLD
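AlphaScreen read-out: biotin-H3K9 peptide (500 nM) methylation by 20 nM enzyme with 20 uM SAM, 2 h at room temperature after 15 min compound preincubation; anti-monomethyl H3K9 antibody plus donor/acceptor beads, 10 min dark.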
BAZ2B inh = inhibitors of human BAZ2B bromodomain | AlphaScreen BAZ2B-H3K14Ac peptide displacement | 4.4% of 360,000 active | Potency, µM (top dose mostly 114 µM), without a hit: at the highest dose activity change, negative = inhibition, actives largely listed as inhibitors | AID 504333 | Q9UIF8; also: % is scaled to controls: 0 for no effect and ±100 for the full control effect; nearly all actives have a fitted effect of over 60% in size
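Inhibition is scored as reduced AlphaScreen emission. The BAZ2B/b-H3(5-23)K14Ac complex (50 nM each) in PBS pH 7.4, 0.01% Tween-20 meets compound (up to 110 uM) for 30 min at RT before bead addition.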
HP1b binding inh = HP1-beta chromodomain-methylated histone interaction inhibition | P83916 | AlphaScreen HP1-beta / biotin-H3K9me3 peptide binding | Potency, µM (highest dose often 114 µM), for inactives: at the highest dose activity change, negative = inhibition, usual class: inhibitors | 0.56% of 390,000 active | AID 540317; also: nearly all actives have a fitted effect of over 70% in size
Target sequence (P83916 whole entry, looked up): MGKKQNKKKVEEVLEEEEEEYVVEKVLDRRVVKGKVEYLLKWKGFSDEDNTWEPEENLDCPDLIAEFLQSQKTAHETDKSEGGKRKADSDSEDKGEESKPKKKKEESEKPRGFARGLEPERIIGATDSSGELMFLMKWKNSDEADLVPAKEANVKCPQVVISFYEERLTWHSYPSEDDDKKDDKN
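Compound inhibition of the preformed complex between 50 nM HP1-beta and 50 nM biotinylated H3K9me3 peptide was read by AlphaScreen. Buffer was PBS pH 7.4 with 0.01% Tween-20. Incubations ran 30 min at room temperature, with 10 ug/mL donor/acceptor beads.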
GLS inhibitor = inhibitors of human glutaminase (GLS) | O94925 | GLS enzymatic activity, qHTS titration | Potency, µM (titrated, usually from 45.5 µM), for inactives: at the highest dose activity change, negative = inhibition, actives largely listed as inhibitors | 0.21% of 410,000 active | AID 624170; also: % is scaled to controls: 0 for no effect and ±100 for the full control effect
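Coupled fluorescence readout: glutamate oxidase/HRP/Amplex Red detect glutamate formed by hKGA from L-glutamine (1 mM solution added). Buffer 45 mM KH2PO4 pH 8.2, 0.02% Tween-20; reads at t0 and 30 min RT.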
The depositor's hits bear a star; ? = inconclusive; nt = not tested or not shown; [ ] = another dose, or the depositor's remark. Most compounds without a hit are left out; they make up all but 10% or so of the library. Calls follow the shape of the dose curve; as a rule, active = well fitted curve in the direction sought with a large enough effect; inconclusive = small, poorly fitted or top-dose-only effect, or another doubt; inactive = no such curve, though single readings can be large; an effect the other way counts as inactive or inconclusive. Potency is read from the fitted curve at half-maximal effect.

SMILES	JMJD2A Tudor	G9a block	BAZ2B inh	HP1b binding inh	GLS inhibitor
O=C(/C=C/c1ccc(O)cc1)c1ccccc1	-8%	nt	-10%	24%	1%
CCN(c1ccccc1)S(=O)(=O)c1ccc(Cl)c(NC(=O)CNCc2ccccc2OC)c1	3.2µM*	nt	nt	?	1%
CCN1CCN(C(=S)NC(=O)c2cccs2)CC1	8.9µM*	50µM*	?	-17%	-6%
Cc1nc(S(=O)(=O)NC2CCCCC2)c(C#N)c(C)c1Cl	-2%[11.4 µM]	79µM*	-24%	-13%	-11%
O=C(O)CCc1ccc(-c2ccc(Cl)cc2)n1-c1cccc(C(F)(F)F)c1	?	16µM*	35µM*	-22%	18%
O=C(NN1C(=O)/C(=C/c2cccs2)SC1=S)c1ccccc1	-6%	7%[59 µM]	11%	35%	-10%
COc1ccc(NC(=O)CN(C)C(=O)c2cc(CN3C(=O)c4ccccc4C3=O)ccc2OC)cc1	-12%	-32%	4%	-22%	-1%
CSc1ccccc1C(=O)Nc1ccccc1C	-8%	nt	-2%	5%	-1%
Cc1ccnc(NS(=O)(=O)c2ccc(N3C(=O)c4c(Cl)c(Cl)c(Cl)c(Cl)c4C3=O)cc2)n1	89µM*	?	?	?	-9%
CCCCn1cc(S(=O)(=O)c2ccc(C)c(C)c2)c(=O)c2cc(F)c(N(CC)CC)cc21	-13%	5%[59 µM]	3%	10%	2%
CC(=O)c1ccc(NC(=O)CCc2c(C)nn(-c3ccc4nncn4n3)c2C)cc1	-24%	63%[59 µM]	14%	11%[57 µM]	6%
CN1CCO/C1=C(\C(Cl)=C(Cl)Cl)[N+](=O)[O-]	56µM*	20µM*	50µM*	23%	-1%
COc1ccc(CCCc2nnc(SCC(=O)Nc3ccc(Cl)cc3)o2)cc1	?	-34%[59 µM]	-7%	22%	-2%
COc1ccc(C=CC(=O)c2cc(O)ccc2O)cc1	40µM*	nt	nt	?	76%
COc1ccc(-c2csc(Nc3ccc(S(N)(=O)=O)cc3)n2)cc1OC	?	?	?	-15%	11%
CC(=O)c1cc2cccc(OC3(C)CCN(Cc4ccc(-c5ccccn5)cc4)C3)c2o1 (stereo not given)	nt	nt	nt	nt	-2%
CCOc1cc(NCc2ccccc2)c2ncn(C(C)C)c2c1	50µM*	nt	nt	?	35%
CS(=O)(=O)N1CCN(Cc2ccccc2C(F)(F)F)CC1	-16%[11.4 µM]	14%[59 µM]	3%	30%	-17%
O=C(CSc1cn(CCNC(=O)c2ccccc2)c2ccccc12)NCc1ccco1	?	40µM*	?	17%	2%
COc1ccc(-c2nc(C)c(CCNC(=O)c3ccco3)s2)cc1	-15%	-3%[59 µM]	-20%	18%[57 µM]	4%
Cc1ccc(S(=O)(=O)CCC(=O)Oc2ccc(-c3nnco3)cc2)cc1	-1%	20µM*	-2%	33%	8%
O=S1(=O)CC(O)C(O)CS1 (stereo not given)	nt	nt	nt	nt	4%
CN(C(=O)COC(=O)c1cccnc1Cl)C1CCCCC1	-2%	nt	nt	23%	-7%
Cc1ccc(NC(N)=S)cc1C	-6%[57.1 µM]	13%[59 µM]	6%	40%	13%
Nc1nc(N)c2sc3nc4c(cc3c2n1)CCC4	-19%	10%[59 µM]	-1%	18%	3%
SMILES	JMJD2A Tudor	G9a block	BAZ2B inh	HP1b binding inh	GLS inhibitor
O=S(=O)(O)c1nc2ccccc2n1CCOc1ccccc1	-26%	50µM*	-33%	21%	44%
Cc1ccccc1-n1nnnc1SC(C)C(=O)Nc1ccc(N2CCN(C)CC2)cc1 (stereo not given)	?	-8%[12.7 µM]	?	-1%	35%
CC(=O)C1=C(O)C(=O)N(Cc2ccccc2)C1c1cccs1 (stereo not given)	-21%	45µM*	?	-5%	14%
NC(=O)C[n+]1cccc2ccccc21	22µM*	?	-12%	17%	4%
COc1ccc(-c2ccc(=O)n(CC(=O)NCc3ccco3)n2)cc1	?	?	?	0%	-17%
CSc1nnc(-c2cccc(NC(=S)NN)c2)o1	-21%	7.9µM*	?	12%	17%
CCOC(=O)C1=C[C@@]2(CC)CCCN3CCc4c(n1c1ccccc41)C32 (stereo not given in full)	nt	-28%[2.33 µM]	nt	nt	nt
c1nc(NC2CCNCC2)c2cc(-c3ccoc3)ccc2n1	nt	-34%[0.501 µM]	nt	nt	nt
CN(C)c1ccc(N=Nc2ccccc2C(=O)OCC(=O)NC2CCCC2)cc1	32µM*	11µM*	13µM*	-87%	10%
Cc1ccc(C(=O)C2=C(O)C(=O)N(Cc3cccnc3)C2c2ccc(Cl)c(Cl)c2)o1 (stereo not given)	-22%	?	4%	32%	21%
NC(=O)c1sc2nc3c(c(-c4ccco4)c2c1N)CCCC3	-24%	-28%[59 µM]	-19%	27%	1%
Cc1ccc(C(=O)COC(=O)c2cc(=O)[nH]c3ccccc23)cc1C	-33%	28µM*	50µM*	?	-8%
COc1ccc(NC(=S)N/N=C/c2cccn2Cc2ccc(F)cc2Cl)cc1	28µM*	22µM*	18µM*	?	?
CN(C)c1ccc(NC(=O)CSC2=Nc3ccccc3C3=NC(CC(=O)NCc4ccccc4)C(=O)N23)cc1 (stereo not given)	?	1.6µM*	-36%	10%	4%
O=C(Cn1cnc([N+](=O)[O-])n1)c1ccccc1	-14%	nt	4%	7%	5%
Clc1ccccc1-c1nn2c(-c3ccccn3)nnc2s1	?	?	79µM*	?	-3%
CNC(=O)COc1ccc(S(=O)(=O)N2CCCC2)cc1	11µM*	-1%	-3%	-14%	?
NC(=O)CC(NC(=O)c1ccc(Br)cc1)c1ccc(N2CCCCCC2)c([N+](=O)[O-])c1 (stereo not given)	?	45µM*	?	-24%	2%
COc1ccc(/C(O)=C2\C(=O)C(=O)N(CCN(C)C)C2c2cc(OC)c(OC)c(OC)c2)c(C)c1 (stereo not given)	-31%	?	79µM*	5%	13%
COc1cc(CN2CCCC(C(=O)c3ccc4c5c(cccc35)CC4)C2)cc(OC)c1O (stereo not given)	?	32µM*	40µM*	-20%	19%
COc1cc(NC(=O)Cn2c(-c3ccccc3)cc(C(C)=O)c2C)cc(OC)c1	-8%	-7%[59 µM]	-1%	23%	-11%
CCOC(=O)NC1(NCC(C)C)Oc2ccccc2O1	?	0.89µM*	0%	-14%	51%
COc1cccc2c1C(=O)c1c(O)c3c(c(O)c1C2=O)CC(O)(C(=O)CO)CC3OC1CC(N(C)C)C(O)C(C)O1 (stereo not given)	?	nt	nt	?	17%
CCN1C(=O)c2ccc(C(=O)Nc3ccc(O)cc3C)cc2C1=O	-5%	nt	?	42%	37%
COc1ccc(OC)c(C2CC(=O)c3c([nH]c(C(=O)OCc4ccc(C)cc4)c3C)C2)c1 (stereo not given)	-29%	3%[59 µM]	-2%	10%	-12%
